Rows were chosen to be rich in hits. Some 8.9% of all compounds tested hit in one or more screens of this group.
KB-3-1 cytotox: KB-3-1 parental cell cytotoxicity | KB-3-1 viability, CellTiter-Glo ATP luminescence, 72 h | Potency, µM (titrated, usually from 46.1 µM), hits mostly cytotoxic | hit rate 1.4% among 400,000 | AID 1347075; note: potency is the fitted concentration of half-maximal effect; % is set by controls: 0 for no effect and ±100 for the full control effect; nearly all actives have a fitted effect of over 60% in size
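Screening of KB-3-1 cells (DMEM, 10% FBS, phenol-red free) ran from lowest to highest compound concentration; after 72 h at 37 °C viability was read luminescently and curves fitted.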
SW480 rerep: induces DNA re-replication in SW480 colon adenocarcinoma cells | AID 624297 | hit rate 1.8% among 340,000 | SW480 DNA re-replication, Hoechst DNA content imaging, 48 h | Potency, µM (titrated, usually from 46.1 µM), for the others: at the highest dose re-replication activation, most hits filed as activators; note: potency is the fitted concentration of half-maximal effect; % of control where 0% means no effect; nearly all actives have a fitted effect of over 55% in size
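Readout is total intensity of Hoechst-stained nuclei, excited at 405 nm and collected at 500-530 nm. Compound treatment lasted 48 hr at 37 C in 5% CO2 before staining.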
KB-V1 MDR tox: kills drug-selected multidrug resistant KB-V1 cells. AID 1347076. Potency, µM (titrated, usually from 46.1 µM), hits mostly cytotoxic. KB-V1 MDR cells viability, CellTiter-Glo, 72 h. hit rate 3.4% among 400,000; note: potency is the fitted concentration of half-maximal effect; % is set by controls: 0 for no effect and ±100 for the full control effect; nearly all actives have a fitted effect of over 60% in size
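Cytotoxicity toward P-gp-expressing KB-V1 cells was determined as loss of CellTiter-Glo luminescence after 72 h at 37 degrees C. Compounds were tested in quantitative HTS format across a concentration range, with curves fitted to normalized data.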
D3 ag: activates the human D3 dopamine receptor; P35462; D3R DiscoveRx beta-arrestin cells, luminescence, 90 min; max activation, %; hit rate 0.58% among 410,000; AID 652048; in the data active = max activation above about 30%; note: 0% is about no effect
Target sequence (P35462 whole entry, looked up): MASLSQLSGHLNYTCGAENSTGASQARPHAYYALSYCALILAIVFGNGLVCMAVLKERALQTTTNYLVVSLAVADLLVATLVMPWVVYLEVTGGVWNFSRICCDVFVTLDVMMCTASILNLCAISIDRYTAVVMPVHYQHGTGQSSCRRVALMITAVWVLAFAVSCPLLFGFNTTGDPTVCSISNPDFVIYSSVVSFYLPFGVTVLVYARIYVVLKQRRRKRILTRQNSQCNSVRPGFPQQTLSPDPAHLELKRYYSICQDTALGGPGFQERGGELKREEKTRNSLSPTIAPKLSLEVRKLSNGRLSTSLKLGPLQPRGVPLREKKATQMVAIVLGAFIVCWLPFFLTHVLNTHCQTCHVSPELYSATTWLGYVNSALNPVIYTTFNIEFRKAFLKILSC
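Agonist-mode cell screen: cells plated at 1500/well and incubated overnight at 37 °C, then exposed to library compounds for 90 min at 37 °C. Detection reagent was added for 30–60 min at room temperature, and luminescence was read.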
DRD3 antagonist: D3 dopamine receptor (human) antagonism; P35462; D3R cells, DiscoveRx beta-arrestin luminescence, antagonist mode; active compounds read low; max response, negative = inhibition, %; AID 652054; hit rate 2.5% among 360,000; in the data active = max response below about -50%; inconclusive = no clear call, values can overlap the other calls; note: % is set by controls: 0 for no effect and ±100 for the full control effect
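Cells plated overnight at 1500 cells/well, then exposed to library compounds with dopamine controls for 90 minutes at 37 degrees C. DiscoveRx reagent added for 30–60 minutes at room temperature; luminescence read, quantitative HTS format.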
MCF10A rereplic: induces DNA re-replication in MCF 10a normal breast cells; MCF 10A DNA re-replication, Hoechst nuclear intensity, 48 h; Potency, µM (top dose mostly 46.1 µM), without a hit: top-dose activity, positive = re-replication, actives largely listed as activators; hit rate 2.9% among 350,000; AID 624296; note: potency is the fitted concentration of half-maximal effect; % of control where 0% means no effect; nearly all actives have a fitted effect of over 50% in size
An asterisk follows results filed as active; i = inactive; u = inconclusive; x = not tested or not shown; [ ] = dose if it differs, or a comment. Unless noted, calls come from the whole dose curve; as a rule, active = well fitted curve in the direction sought with a large enough effect; inconclusive = small, poorly fitted or top-dose-only effect, or another doubt; inactive = no such curve, though single readings can be large; an effect the other way counts as inactive or inconclusive.

SMILES	KB-3-1 cytotox	SW480 rerep	KB-V1 MDR tox	D3 ag	DRD3 antagonist	MCF10A rereplic
c1ccc(C[n+]2c(-c3ccccc3)csc2Nc2ccccc2)cc1	20.6µM*	-5.8%	16.4µM*	11.4	10.4	1.9%
COc1cc(C(=O)NCCOc2cc(C)cc(C)c2)cc(OC)c1OC	4.61µM*	7.31µM*	5.8µM*	6.5	5.2	20.6µM*
COC(=O)c1ccccc1NC(=O)c1cc2sccc2n1C	i	3.1%	i	1.8	-10.1	u
Cc1nn(Cc2ccccc2)c(Cl)c1C(=O)OCC(=O)NC(=O)NC12CC3CC(CC(C3)C1)C2	i	0.8%	i	1.0	4.6	4.9%
COC(=O)[C@@]1(Cc2ccc(OC)cc2)[C@H]2c3cc(C(=O)N4CCCC4)n(CCO)c3C[C@H]2CN1C(=O)c1ccccc1	i	-2.8%	i	-9.4	-23.3	24.2%
O=S1(=O)CCN2C(=N1)Sc1c2ccc2c1CCCC2	i	-19.6%	4.61µM*	12.8	-21.0	-9.7%
Cn1ncc(N=Cc2c(O)ccc3ccccc23)c1C(=O)N1CCOCC1	i	1.1%[9.22 µM]	i	-4.3	-1.9	-2.5%
COc1cccc(CNCc2cccc(OC)c2O)c1O	i	-2.0%	18.4µM*	3.2	3.7	-0.8%
CCOC(=O)c1c(C)oc2c1c(C=NCC1CCCO1)c(O)c1ccccc12 (stereo not drawn)	u	-4.1%	u	-0.1	u	u
CCOC(=O)c1c(NC(=O)c2cc3nc(-c4ccc(OC)cc4)cc(C(F)(F)F)n3n2)sc(C)c1C	i	x	i	-14.5	x	x
CC(C)CC(C(=O)OCC(=O)N1CCN(c2ccccc2)CC1)N1C(=O)c2ccccc2C1=O (stereo not drawn)	i	-2.3%	16.4µM*	-4.0	-26.6	1.0%
O=[N+]([O-])c1cccc(/C=C/c2ccccc2)c1	i	x	i	x	x	x
CC(C)CCn1c(O)c(N=NC(=O)c2ccco2)c2ccccc21	i	-5.2%	13µM*	0.9	-5.2	14.6%
O=C(C[C@H]1CC[C@H]2[C@@H](COC[C@@H](O)CN2S(=O)(=O)c2ccccc2)O1)N[C@@H]1CCN(Cc2ccccc2)C1	i	x	i	-13.2	-70.6*	x
Cc1ccc(S(=O)(=O)CCC(=O)OCC(=O)N2CCN(c3ccccc3)CC2)cc1	i	-1.1%	i	2.4	-0.5	-0.3%
Cc1nc2cc(C(=O)N3c4ccccc4CC3C)ccc2s1 (stereo not drawn)	20.6µM*	u	u	-3.0	0.4	-4.2%
Cc1ccc(NS(=O)(=O)c2ccc3c(c2)N(C)C(=O)CO3)cc1C	i	x	i	x	x	x
c1ccc(-n2cnc3cc(NCc4cccs4)ccc32)cc1	u	13µM*	10.3µM*	-2.3	-9.5	u
Cc1nnc(SC(C)C(=O)Nc2ccc(S(=O)(=O)N3CCCCCC3)cc2)s1 (stereo not drawn)	i	-2.5%	16.4µM*	-7.2	u	13.7%
COc1ccc(NC(=O)C2=C(C)Nc3ncnn3C2c2ccc[nH]2)cc1 (stereo not drawn)	i	x	u	6.7	x	x
O=C1C(Br)=C(c2ccccc2)C(c2ccccc2)=C1c1ccccc1	6.51µM*	2.91µM*	u	-7.3	u	3.66µM*
CCc1nc2ccc(C(=O)NCCOc3ccc(OC)cc3)cn2c1N(CCC(C)C)CCN(C)C	i	x	i	-28.2	-89.3*	x
CCCCNc1c(-c2ccc(Sc3ccc(OC)cc3)cc2)nc2cc(C)ccn12	u	u	i	55.9*	0.0	23.1µM*
CN1CCN(C(=O)c2cnn(-c3cccc(Cl)c3)c2C2CCN(C(=O)OC(C)(C)C)CC2)CC1	i	x	i	-6.7	x	x
COc1cccc(OCCc2c(C)n[nH]c2C)c1	u	-6.5%	20.6µM*	3.8	38.6	0.6%
SMILES	KB-3-1 cytotox	SW480 rerep	KB-V1 MDR tox	D3 ag	DRD3 antagonist	MCF10A rereplic
Cc1ccc(-n2cnc3cc(NCc4cccs4)ccc32)cc1	i	6.8%	u	-2.4	-15.0	13.0%
Cn1nnnc1SCCCNCc1ccc(-c2ccc(Br)cc2)o1	i	x	i	-30.7	x	x
O=c1n(Cc2ccc([N+](=O)[O-])cc2)c2ccccc2c2nc(-c3ccccc3)nn12	x	x	x	52.5*	x	x
CC(C)CNC(=O)c1cccc(NC(=O)CSc2ccccc2)c1	u	-3.2%	i	11.8	-14.9	7.5%
CCN1/C(=C/C=C/C=C/c2sc3ccccc3[n+]2CC)Sc2ccccc21	u	u	u	x	x	-0.9%
CC(O)(c1ccc(F)c(F)c1)c1nc(-c2ccc3ccccc3c2)cs1 (stereo not drawn)	u	x	u	-8.7	-55.6*	x
CCc1ccc(NC(=O)C(Cc2ccccc2)NS(=O)(=O)c2ccc3c(c2)CCN3C(C)=O)cc1 (stereo not drawn)	i	x	u	-13.5	x	x
COc1ccc2nc(N3CCN(C(=O)C4CC4)CC3)sc2c1	x	x	x	0.3	x	x
CC(=O)Nc1ccc(S(=O)(=O)Nc2ccc(S(=O)(=O)Nc3nc(C)cc(C)n3)cc2)cc1	i	-29.8%	i	-12.7	0.8	-40.2%
CCCCS(=O)CC(O)COc1ccc(C(C)(C)C)cc1 (stereo not drawn)	i	2.1%	20.6µM*	-1.2	22.3	u
O=C1c2ccccc2C(=O)N1CCc1c(-c2[nH]c3ccccc3c2CCN2C(=O)c3ccccc3C2=O)[nH]c2ccccc12	i	0.7%	i	9.1	15.4	32.1%
Cc1cccc(N2CCN(C(=O)c3c(C)oc4ncnc(N5CCCCC5)c34)CC2)c1C	i	x	i	-2.3	x	x
C=CCn1c(COC)nnc1SCC(=O)c1ccc(F)cc1	i	15.8%	i	4.4	10.1	10.4%
COc1ccc(C2C(C(C)=O)=C(O)C(=O)N2c2nc3ccccc3s2)cc1OC (stereo not drawn)	i	u	i	6.5	1.3	2.31µM*
COC(=O)N/N=C/c1cc(N=Nc2ccccc2Cl)ccc1O	u	-7.6%	u	-21.7	-91.3*	u
Cc1cccc2c(=O)cc(C)n(CC(=O)N3CCCCC3)c12	i	-3.8%	16.4µM*	0.6	10.6	3.1%
O=C(Cc1ccc(NC(=O)N2CCCCc3ccccc32)cc1)Nc1ccccc1Br	i	x	u	-2.1	x	x
CCC(C(=O)NCCCN(CC)Cc1ccccc1)n1nc(C)c2sc3ccccc3c2c1=O (stereo not drawn)	i	-6.6%	i	-7.3	-83.7*	2.4%
